Common to all, as to experiment: NCI-60 one-dose screen, 48 h (100 = growth as untreated, 0 = no growth, -100 = all killed)
One experiment relates to SK-MEL-2 melanoma. The note with it: 10 µM unless noted.
A further experiment concerns EKVX NSCLC. The note with it: 10 µM unless noted.
Another experiment has as its system SN12C renal. The note with it: 10 µM unless noted.
The next experiment deals with UO-31 renal. The note with it: 10 µM unless noted.
The subject of another experiment is ACHN renal. The note with it: 10 µM unless noted.
The test system of the next experiment is A498 renal. The note with it: 10 µM unless noted.
Another experiment concerns CCRF-CEM leukemia. The note with it: 10 µM unless noted.
The subject of another experiment is MOLT-4 leukemia. The note with it: 10 µM unless noted.
For a further experiment, the system named is SR leukemia. The note with it: 10 µM unless noted.
Another experiment relates to RPMI-8226 leukemia. The note with it: 10 µM unless noted.
For the next experiment, the system named is OVCAR-8 ovarian. The note with it: 10 µM unless noted.
Another experiment concerns OVCAR-5 ovarian. The note with it: 10 µM unless noted.
The test system of the next experiment is OVCAR-4 ovarian. The note with it: 10 µM unless noted.
Another experiment has as its system SK-OV-3 ovarian. The note with it: 10 µM unless noted.
The test system of another experiment is IGROV1 ovarian. The note with it: 10 µM unless noted.
Another experiment deals with OVCAR-3 ovarian. The note with it: 10 µM unless noted.
In the next experiment the test system is HS 578T breast. The note with it: 10 µM unless noted.
A further experiment deals with NCI/ADR-RES ovarian. The note with it: 10 µM unless noted.
A further experiment concerns CAKI-1 renal. The note with it: 10 µM.
A further experiment concerns TK-10 renal. The note with it: 10 µM unless noted.

This is part of a sample that, as a whole, favours compounds with a hit. Of some 83,000 tested, about 20% had one in any assay.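 Testing used 96-well plates and a 48-hour single-concentration exposure. Example: -40 means 40% of the starting cells died.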 Unmarked numbers belong to inactive results. The source made the active and inactive calls. How the source made its calls: active means growth percent below 10; inactive means the rest.

In the case of `O=c1c2ccccc2sc2c(N3CCCC3)nc3ccccc3c12`, the growth was 127% in the experiment on SK-MEL-2 melanoma; 103% with EKVX NSCLC; 91.3% with SN12C renal; 97% in the experiment on UO-31 renal; 98.6% in the experiment on ACHN renal; 73% in the experiment on A498 renal. Also, the growth in the experiment with CCRF-CEM leukemia is 92.1%; in the experiment on MOLT-4 leukemia, 102%; in the experiment with SR leukemia it was 81.5%; in the experiment on RPMI-8226 leukemia, 92.8%; with OVCAR-8 ovarian it was 93.6%; in the experiment with OVCAR-5 ovarian, 112%. For the same compound, the growth was 95.2% with OVCAR-4 ovarian; 118% with SK-OV-3 ovarian; 85.8% with IGROV1 ovarian; 107% in the experiment on OVCAR-3 ovarian; 89.6% in the experiment on HS 578T breast; 102% in the experiment on NCI/ADR-RES ovarian.
As to `CCn1c(SCC(=O)c2ccc(Br)cc2)nnc1-c1cc2c([nH]c3ccccc32)c(-c2cccc(O)c2)n1`, the growth is 69.9% in the experiment on SK-MEL-2 melanoma; 67.2% in the experiment with EKVX NSCLC; 96.5% in the experiment on SN12C renal; 70.4% with UO-31 renal; 60.5% with ACHN renal; 83.7% with CAKI-1 renal. For the same compound, the growth with A498 renal is 73.5%; in the experiment on CCRF-CEM leukemia, 78.5%; in the experiment with RPMI-8226 leukemia it was 69.4%; in the experiment with OVCAR-8 ovarian, 77.5%; in the experiment on OVCAR-5 ovarian it was 95.1%; in the experiment with OVCAR-4 ovarian, 71.4%. The growth in the experiment on SK-OV-3 ovarian is 86.7%; in the experiment with IGROV1 ovarian it was 88.5%; in the experiment with OVCAR-3 ovarian, 80.4%; in the experiment on HS 578T breast, 73.7%; in the experiment on NCI/ADR-RES ovarian it was 81.1%.
Turning to `Cc1ccc(=O)n(-c2ccc(Br)cc2F)c1`, the growth in the experiment on SK-MEL-2 melanoma was 116%; with EKVX NSCLC, 99.5%; with SN12C renal, 107%; in the experiment on UO-31 renal, 90.7%; with ACHN renal it was 94.6%; in the experiment with A498 renal, 84%. The growth in the experiment with CCRF-CEM leukemia was 99.9%; in the experiment with MOLT-4 leukemia, 108%; in the experiment with SR leukemia it was 108%; in the experiment with RPMI-8226 leukemia it was 101%; in the experiment with OVCAR-8 ovarian, 99%; in the experiment with OVCAR-5 ovarian it was 105%. Besides, the growth was 97.3% with OVCAR-4 ovarian; 90.4% in the experiment with SK-OV-3 ovarian; 97.6% in the experiment on IGROV1 ovarian; 109% in the experiment with OVCAR-3 ovarian; 100% in the experiment with HS 578T breast; 104% in the experiment on NCI/ADR-RES ovarian.
For the compound `COc1cc(Nc2ncccc2C(=O)Nc2nc3ccc(F)cc3s2)cc(OC)c1OC`, the growth is 75.3% in the experiment on SK-MEL-2 melanoma; 22% with EKVX NSCLC; 63.2% with SN12C renal; 114% in the experiment with TK-10 renal; 79.9% in the experiment on ACHN renal; 18.4% in the experiment on CAKI-1 renal. Further, the growth in the experiment on A498 renal was 62.2%; in the experiment with CCRF-CEM leukemia, 29.7%; with MOLT-4 leukemia, 74.5%; in the experiment with SR leukemia, 104%; with OVCAR-8 ovarian, 91.2%; in the experiment on OVCAR-5 ovarian, 105%. Also, the growth in the experiment with OVCAR-4 ovarian was 5% (active); in the experiment on SK-OV-3 ovarian, 91.7%; in the experiment with IGROV1 ovarian it was 74.5%; in the experiment with OVCAR-3 ovarian, 55.6%; with HS 578T breast, 72.8%; with NCI/ADR-RES ovarian, 67.2%.
As to `O=C(NOC1OC(CO)C(O)C(O)C1O)Nc1ccccc1` (configuration not stated), the growth was 98.3% with SK-MEL-2 melanoma; 102% in the experiment with EKVX NSCLC; 91.6% in the experiment on SN12C renal; 109% with TK-10 renal; 101% in the experiment with ACHN renal; 92.1% in the experiment with CAKI-1 renal. Moreover, the growth with A498 renal was 120%; in the experiment on CCRF-CEM leukemia, 91%; in the experiment on MOLT-4 leukemia, 79.7%; with SR leukemia, 75.2%; in the experiment on RPMI-8226 leukemia it was 87.3%; in the experiment on OVCAR-8 ovarian, 103%. The growth in the experiment with OVCAR-5 ovarian is 100%; in the experiment on OVCAR-4 ovarian, 105%; in the experiment with SK-OV-3 ovarian, 95.7%; in the experiment on IGROV1 ovarian, 111%; with OVCAR-3 ovarian it was 105%; with HS 578T breast, 103%. Further, the growth in the experiment with NCI/ADR-RES ovarian is 109%.
Turning to `COc1ccc(C(=O)NC(=O)Nc2ccc3c(c2)NC(=O)/C3=C\c2[nH]c(C)c(C(=O)O)c2C)cc1`, the growth in the experiment with SK-MEL-2 melanoma was 93.8%; with EKVX NSCLC, 81.7%; in the experiment on SN12C renal it was 73%; in the experiment on UO-31 renal, 80.4%; in the experiment on ACHN renal, 52.6%; in the experiment with A498 renal it was 95.9%. Moreover, the growth with CCRF-CEM leukemia is 64%; in the experiment on MOLT-4 leukemia, 25.2%; in the experiment on SR leukemia it was 34.3%; with OVCAR-8 ovarian it was 39.9%; with OVCAR-5 ovarian, 121%; with OVCAR-4 ovarian, 93%. The growth in the experiment with SK-OV-3 ovarian was 118%; in the experiment with IGROV1 ovarian it was 75.4%; in the experiment on OVCAR-3 ovarian, 52.7%; with HS 578T breast, 46.8%; in the experiment on NCI/ADR-RES ovarian it was 99.1%.
For the compound `Nc1ncc(-c2ccc3ncnc(Nc4ccc(F)c(Cl)c4)c3c2)cn1`, the growth in the experiment with SK-MEL-2 melanoma was 95%; in the experiment on EKVX NSCLC, 40.8%; with SN12C renal it was 37.4%; in the experiment with UO-31 renal, 12%; in the experiment with ACHN renal, -74.2% (active); in the experiment on A498 renal, 23%. The growth is 61.4% with CCRF-CEM leukemia; 80.4% in the experiment with MOLT-4 leukemia; -35.1% (active) in the experiment with SR leukemia; 50% with RPMI-8226 leukemia; 61.3% with OVCAR-8 ovarian; 80.3% in the experiment with OVCAR-5 ovarian. Further, the growth in the experiment on OVCAR-4 ovarian was -17.3% (active); with SK-OV-3 ovarian, 65.7%; in the experiment with IGROV1 ovarian, 1.68% (active); with OVCAR-3 ovarian it was -57.4% (active); in the experiment with HS 578T breast it was 34.6%; in the experiment on NCI/ADR-RES ovarian it was 59.4%.
Turning to `O=c1c2ccccc2sc2c(NCCCNCCO)nc3ccccc3c12`, the growth was -35.6% (active) with SK-MEL-2 melanoma; 55.6% with EKVX NSCLC; 44.8% in the experiment with SN12C renal; 28.9% with UO-31 renal; -7.87% (active) in the experiment on ACHN renal; 16.4% in the experiment with A498 renal. Moreover, the growth in the experiment on CCRF-CEM leukemia is -6.25% (active); with MOLT-4 leukemia it was -20.4% (active); in the experiment with SR leukemia, -25.9% (active); in the experiment with RPMI-8226 leukemia, -14.8% (active); with OVCAR-8 ovarian, 17.7%; in the experiment on OVCAR-5 ovarian, 76.3%. Besides, the growth with OVCAR-4 ovarian was 60.4%; in the experiment on SK-OV-3 ovarian, 69.4%; in the experiment on IGROV1 ovarian it was 27%; with OVCAR-3 ovarian, 35.2%; in the experiment on HS 578T breast, 34%.

The values above are taken from PubChem BioAssay (NCI).
